Results on 14 compounds are retold here after PubChem BioAssay (NCATS).

Structures are written as SMILES. “And” between values parts separate entries of the source, which are not always exact repeats. Identical values can stand only once. Records with an inconclusive call do not appear. The source made the active and inactive calls. Unless noted, calls follow the shape of the dose curve; as a rule, active = well fitted curve in the direction sought with a large enough effect; inconclusive = small, poorly fitted or top-dose-only effect, or another doubt; inactive = no such curve, though single readings can be large; an effect the other way counts as inactive or inconclusive.

The nature of test [1]: Validation of Assay for Modulators of Lamin A Splicing (AID 1459; active = well fitted curve in the direction sought with a large enough effect in the signal ratio; the % refers to the signal ratio;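 also: cells exposed to compound for two days before reading; 0% is about no effect; ratio rise marks activators and ratio drop marks inhibitors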). In outline:
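HeLa S3 lamin A-EGFP/DsRed2 stable clone, 600 cells/well, Opti-MEM 2% FBS; compounds by pin tool; 48 hrs, 37 °C/5% CO2; Acumen 488 nm scan, objects 10-100 um; GFP/RFP intensity ratio.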

Test [2] is described as follows: qHTS Assay for Lipid Storage Modulators (AID 1519; calls by dose curve; as to activity change, negative = inhibition: % is scaled to controls: 0 for no effect and ±100 for the full control effect). Conditions: Drosophila S3 cells, BODIPY lipid droplet/cell ratio, laser cytometry, cells loaded with oleic acid. In outline:
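Cells seeded at 5,000 per well were treated with compounds over a concentration series and loaded with oleic acid (400 uM, as added). Lipid droplet fluorescence (488 nm excitation, 500-530 nm channel) was read by laser-scanning cytometry and normalized to 20 uM Triacsin C.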
Background: Quantitative high-throughput screening tests each substance at several concentrations.

Test [3] addresses Alpha-galactosidase A (Homo sapiens) (UniProt P06280). The test can be described thus: Counterscreen for Glucocerebrosidase Inhibitors: qHTS Assay for Human alpha-Galactosidase at pH 4.5 (AID 992). Also: 0% is about no effect. In outline: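 Concentration-response curves (0.7 nM to 77 uM final) were modeled with the Hill equation to give AC50. Reactions: 2 nM enzyme, 80 uM fluorogenic alpha-galactoside, pH 4.5 citric acid buffer, 20 min, room temperature.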
Background: The purpose of a counterscreen is to sort out artefacts and off-target activity.

A short description of test [4]: Cell Viability - LYMP2-023 (AID 975).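 Also: cellular ATP measured by luciferase luminescence as viability proxy; plate controls were DMSO only for no effect and 92 µM tetraoctylammonium bromide control for full effect; nearly all actives have a fitted effect of over 55% in size.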 An outline of the steps:
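Concentration-dependent drop in intracellular ATP measures acute cytotoxicity in a human lymphoblastoid line treated for 24 hours in complete culture medium. AC50 values are taken from Hill-equation fits of qHTS data.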

The nature of test [5]: Cell Viability - LYMP2-025 (AID 976).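 Also: plate controls were DMSO only for no effect and tetraoctylammonium bromide control for full effect.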 An outline of the steps: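 In qHTS format, LYMP2-025 lymphoblastoid cells in complete culture medium received compound for 24 hr; ATP-based CellTiter-Glo signal gave viability, with AC50 derived by Hill equation.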
Test [6] is described as follows: Cell Viability - LYMP2-002 (AID 977).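 Also: compound exposure lasted 24 h at 37 °C; plate controls were DMSO only for no effect and 92 µM tetraoctylammonium bromide for full effect.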 In outline: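 Human lymphoblastoid LYMP2-002 cells, 2500 per well, exposed to compounds for 24 h at 37 C in complete medium; viability read as intracellular ATP by CellTiter-Glo luminescence, AC50 from Hill fits.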
Test [7] can be described thus: Cell Viability - LYMP2-006 (AID 978). Also: % is scaled to controls: 0 for no effect and ±100 for the full control effect; nearly all actives have a fitted effect of over 60% in size. An outline of the steps: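 Cells are seeded at 2500 per well and rested 5 hr at 37 C. Compounds are added across a concentration series for 24 hr at 37 C, after which ATP is quantified by luciferase luminescence.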
The nature of test [8]: Cell Viability - LYMP2-007 (AID 979).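 Also: cells exposed to compound for 24 h before reading; 0% = DMSO only and the negative end = 92 µM tetraoctylammonium bromide; nearly all actives have a fitted effect of over 60% in size.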 In outline:
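Acute toxicity is scored as a concentration-dependent fall in intracellular ATP in human lymphoblastoid cells treated 24 hr at 37 C, measured by luciferase luminescence; Hill-equation modelling yields AC50.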

A short description of test [9]: Cell Viability - LYMP2-008 (AID 980). Also: % is scaled to controls: 0 for no effect and ±100 for the full control effect; nearly all actives have a fitted effect of over 60% in size. In outline: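 Acute cytotoxicity is scored as concentration-dependent loss of cellular ATP in a human lymphoblastoid line after 24 hr treatment at 37 C. ATP is quantified by luciferase luminescence.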
The nature of test [10]: Cell Viability - LYMP2-010 (AID 981). Also: % is scaled to controls: 0 for no effect and ±100 for the full control effect; nearly all actives have a fitted effect of over 55% in size. In outline:
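Acute toxicity is scored as a concentration-dependent loss of cellular ATP in human lymphoblastoid cells after 24 hr compound exposure in complete medium. Tetraoctylammonium bromide is the positive control.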

Test [11] in a line: Cell Viability - LYMP2-012 (AID 982).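 Also: cellular ATP by luciferase luminescence where a drop means cytotoxicity; cells exposed to compound for one day before reading; 0% = DMSO only and full loss = 92 µM tetraoctylammonium bromide; nearly all actives have a fitted effect of over 55% in size.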
Test [12] can be described thus: Cell Viability - LYMP2-014 (AID 983).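 Also: plate controls were DMSO only for no effect and 92 µM tetraoctylammonium bromide for full effect; nearly all actives have a fitted effect of over 50% in size.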 In outline:
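Decrease in intracellular ATP after 24 hr treatment at 37 C, measured by luciferase luminescence, indicated cytotoxicity. Concentration-response data were fitted with the standard Hill equation to give AC50.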

The nature of test [13]: Cell Viability - LYMP2-016 (AID 984). Also: % is scaled to controls: 0 for no effect and ±100 for the full control effect; nearly all actives have a fitted effect of over 55% in size. An outline of the steps: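 Cells were seeded at 2500 per well and rested 5 hr before a 24 hr compound exposure at 37 C. Viability was then gauged as cellular ATP by luciferase luminescence, with AC50 values fitted to the Hill equation.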
The nature of test [14]: Cell Viability - LYMP2-018 (AID 985).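 Also: plate controls were DMSO only for no effect and tetraoctylammonium bromide at 92 µM for full effect; nearly all actives have a fitted effect of over 50% in size.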 An outline of the steps: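 Acute cytotoxicity is scored as a concentration-dependent drop in intracellular ATP after 24 hr exposure of the lymphoblastoid line in complete culture medium, measured by luciferase luminescence. Potency is expressed as AC50 from Hill modelling.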
Test [15] in a line: Cell Viability - LYMP2-020 (AID 986). In outline: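 Acute cytotoxicity in a human lymphoblastoid line is scored as a concentration-dependent fall in cellular ATP after 24 hr at 37 C in complete medium. The positive control is tetraoctylammonium bromide, and potency is given as Hill-fit AC50.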
The nature of test [16]: Cell Viability - LYMP2-022 (AID 987). An outline of the steps:
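Acute toxicity in a human lymphoblastoid line is scored as decreased intracellular ATP after 24 hr compound treatment at 37 C. ATP is measured by CellTiter-Glo luminescence; curves are fitted with the Hill equation to give AC50.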

The nature of test [17]: Cell Viability - LYMP2-024 (AID 988).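 Also: plate controls were DMSO only for no effect and 92 µM tetraoctylammonium bromide for full effect; nearly all actives have a fitted effect of over 60% in size.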 In outline:
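Acute toxicity is measured as concentration-dependent loss of intracellular ATP in a human lymphoblastoid line treated 24 hours at 37 C. Luciferase luminescence quantifies ATP; AC50 values come from standard Hill-equation modelling.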

Test [18] in a line: Cell Viability - LYMP2-026 (AID 989). Also: % is scaled to controls: 0 for no effect and ±100 for the full control effect; nearly all actives have a fitted effect of over 50% in size. An outline of the steps: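 Concentration-dependent loss of intracellular ATP in human lymphoblastoid cells after 24 hr at 37 C, quantified by luciferase luminescence. AC50 derived from standard Hill equation.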
A short description of test [19]: Cell Viability - LYMP1-002 - Assay at 24 hr (AID 993). Also: % is scaled to controls: 0 for no effect and ±100 for the full control effect. An outline of the steps:
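qHTS, LYMP1-002 lymphoblastoid, 24 h cpd, 37 C, CellTiter-Glo ATP luminescence; AC50 via Hill eq.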

The nature of test [20]: Cell Viability - LYMP1-002 - Assay at 40 hr (AID 994). An outline of the steps: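 Viability in the human lymphoblastoid line was measured as intracellular ATP via CellTiter-Glo after 40 hr compound exposure. Tetraoctylammonium bromide served as positive control.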
Where [21] appears, read: measured here: cell count channel max response.
The mark [22] stands for this setting: measured here: lipid channel max response.

Alpha-galactosidase A (Homo sapiens), sequence (P06280 whole entry, looked up): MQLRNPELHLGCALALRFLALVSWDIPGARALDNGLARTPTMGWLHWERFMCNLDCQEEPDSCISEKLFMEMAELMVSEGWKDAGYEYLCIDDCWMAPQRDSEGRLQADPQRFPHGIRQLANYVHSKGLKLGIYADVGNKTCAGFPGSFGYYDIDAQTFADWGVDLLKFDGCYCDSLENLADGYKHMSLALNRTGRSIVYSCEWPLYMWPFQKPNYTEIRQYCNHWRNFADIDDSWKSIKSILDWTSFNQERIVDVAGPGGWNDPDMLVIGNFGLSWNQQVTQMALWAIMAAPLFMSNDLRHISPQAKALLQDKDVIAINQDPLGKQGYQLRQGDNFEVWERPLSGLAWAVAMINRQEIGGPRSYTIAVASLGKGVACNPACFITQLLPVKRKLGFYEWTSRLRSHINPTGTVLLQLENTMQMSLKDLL

In the case of `CCOC(=O)C1=C[C@]2(CC)CCCN3CCc4c(n1c1ccccc41)[C@@H]32`, the compound was called inactive in test [1]. Moreover, in test [2] (at 57.5 µM (top of the series)), the activity change, negative = inhibition is -17.2% (inactive). The figures for the max response in [2] (setting [21]) and in [2] (setting [22]) were -25.8% and -38.8%, respectively.

Consider `Cc1cnc(NC(=O)C2=C(O)c3ccccc3S(=O)(=O)N2C)s1`, for which the compound was classed as inactive in [3] and in test [1].

Regarding `CC(C)(C)NCC(O)c1ccc(O)c(CO)c1` (stereo not given), the activity change, negative = inhibition in test [2] (at 57.5 µM (top of the series)) was 0.332% (inactive) and 5.35% (inactive). For the same compound, the max response was 11.9% and -13.2% in [2] (setting [21]); 15.4% and -7.47% in [2] (setting [22]).

For the compound `CCN(CC)CCCC(C)Nc1ccnc2cc(Cl)ccc12` (stereo not given), in test [1], the outcome was inactive. Also, in test [2] (at 57.5 µM (top of the series)), the activity change, negative = inhibition was 4.83% (inactive). Besides, the max response in test [2] (setting [21]) stood at 12.7%; in test [2] (setting [22]), 21.7%.

Take `COc1ccc2nc(S(=O)Cc3ncc(C)c(OC)c3C)[nH]c2c1` (stereo not given): the activity change, negative = inhibition in [2] (at 25.7 µM (top of the series)) is -4.82% (inactive). In addition, the max response in test [2] (setting [21]) worked out at 6.97%; in test [2] (setting [22]), 1.74%.

As to `N#Cc1ccc(C(c2ccc(C#N)cc2)n2cncn2)cc1`, the activity change, negative = inhibition in test [2] (at 25.7 µM (top of the series)) is 0.817% (inactive). For the same compound, the max response in test [2] (setting [21]) was -19.8%; in test [2] (setting [22]), -18.7%.

`CCCCNc1cc(C(=O)O)cc(S(N)(=O)=O)c1Oc1ccccc1`: the compound was called inactive in [3] and in [1]. Moreover, the activity change, negative = inhibition in test [2] (at 25.7 µM (top of the series)) was 0.496% (inactive); in [2] (at 57.5 µM (top of the series)) it was 9.35% (inactive) and 0.368% (inactive). The max response was 0.765% and 10.7% and -18.8% in test [2] (setting [21]); -1.29% and 24.4% and -13.7% in test [2] (setting [22]).

As for `NC[C@H](O)c1ccc(O)c(O)c1`, the call in test [3] and in test [1] was inactive. For the same compound, the activity change, negative = inhibition in [2] (at 57.5 µM (top of the series)) is 0.534% (inactive). Besides, the max response in test [2] (setting [21]) is -22.5%; in test [2] (setting [22]), -21.1%.

For the compound `NCCc1ccc(O)c(O)c1`, the result in test [3] and in test [1] was inactive. In test [2] (at 57.5 µM (top of the series)), the activity change, negative = inhibition was 6.86% (inactive) and 6.19% (inactive) and 1.49% (inactive). Also, the max response in test [2] (setting [21]) was 7.38% and 3.94% and -27.9%; in test [2] (setting [22]), 20.7% and 9.74% and -24.3%.

Regarding `Cc1ccccc1C(OCCN(C)C)c1ccccc1` (stereo not given), the activity change, negative = inhibition in test [2] (at 57.5 µM (top of the series)) is -0.936% (inactive). Moreover, the values for the max response in test [2] (setting [21]) and in test [2] (setting [22]) were -31.3% and -33.7%, respectively.

In the case of `NS(=O)(=O)c1cc2c(cc1Cl)NC=NS2(=O)=O`, the compound was classed as inactive in test [4], in test [5], in [6], in test [7], in test [8] and in test [9]. In addition, the outcome in test [11], in [12], in [13], in [14], in [15] and in [16] was inactive. In addition, the compound was called inactive in [17], in [18], in [3], in [19], in test [20] and in [1]. For the same compound, the Potency result in test [10] is “inactive”. Besides, the activity change, negative = inhibition in test [2] (at 25.7 µM (top of the series)) is -2.79% (inactive); in test [2] (at 57.5 µM (top of the series)), 7.25% (inactive) and -0.143% (inactive). The max response is 3.82% and 7.17% and -12.5% in test [2] (setting [21]); 1.14% and 18.5% and -16.5% in test [2] (setting [22]).

For the compound `CC(C)C[C@H](NC(=O)[C@@H](O)[C@H](N)Cc1ccccc1)C(=O)O`, in test [2] (at 57.5 µM (top of the series)), the activity change, negative = inhibition was -0.597% (inactive). For the same compound, the max response is -1.56% in test [2] (setting [21]) and -0.689% in test [2] (setting [22]).

In the case of `CCn1cc(C(=O)O)c(=O)c2cc(F)c(N3CCNC(C)C3)c(F)c21` (stereo not given), the activity change, negative = inhibition in test [2] (at 57.5 µM (top of the series)) was 5.34% (inactive). Further, the max response in [2] (setting [21]) was determined as 16.3%; in test [2] (setting [22]), 26.1%.

Regarding `CCCc1nc2c(C)cc(-c3nc4ccccc4n3C)cc2n1Cc1ccc(-c2ccccc2C(=O)O)cc1`, in [2] (at 57.5 µM (top of the series)), the activity change, negative = inhibition is -11.9% (inactive). The max response was -6.13% in [2] (setting [21]) and -15.7% in test [2] (setting [22]).
